Reference: the supplement of paper PMC3342239
Where a name gives a salt, the structure may show the parent alone.

tested on: Saccharomyces cerevisiae; assay: fraction of cells in G1 phase (DNA content, flow cytometry); higher = more cells with unreplicated DNA (G1 delay); settings: temperature: 30 C; YPD; JTY2953 pdr5 snq2 (sensitized); drug added to: cultures diluted from stationary phase; 6-7 h
Method in brief: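 S. cerevisiae grown in YPD at 30°C was exposed to library drugs. In one setup, overnight sensitized JTY2953 cultures were diluted 1∶200, given a final 20 µg/ml and fixed after 6–7 h, while other runs dosed dividing JTY2953 with fixation 6 h later or BY4741 with fixation 4.33 h later. Cells were ethanol-fixed, stained with SYTOX Green and analysed by flow cytometry at 10,000 events. The G1 fraction is the area of the Dean-Jett-Fox G1 peak divided by the summed G1 and G2/M areas.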

Question: With `CN(C)C(=N)NC(=N)N` [Metformin] (154.84 µM) as the molecule, how does the “fraction of cells in G1 phase” value read?
Answer: 0.516

Question: For `N=C(N)NC(=O)c1nc(Cl)c(N)nc1N` [Amiloride] (75.1597 µM), which “fraction of cells in G1 phase” value is on record?
Answer: 0.516

Question: How did the “fraction of cells in G1 phase” value turn out when `CC[C@H](C)C(=O)O[C@H]1C[C@H](O)C=C2C=C[C@H](C)[C@H](CC[C@@H]3C[C@@H](O)CC(=O)O3)[C@H]21` [Pravastatin lactone] (49.1976 µM) was run?
Answer: 0.451

Question: `CN(C)CCC=C1c2ccccc2CCc2ccccc21` [Amitriptyline HCl] (63.7146 µM) was tested. Which “fraction of cells in G1 phase” value did it give?
Answer: 0.418

Question: How did the “fraction of cells in G1 phase” value turn out when `CC1=C(CC(=O)O)c2cc(F)ccc2/C1=C\c1ccc([S+](C)[O-])cc1` (stereo not drawn) [Sulindac] (56.1137 µM) was run?
Answer: 0.521

Question: Which “fraction of cells in G1 phase” value does the source give for `CC(C)(Oc1ccc(CCNC(=O)c2ccc(Cl)cc2)cc1)C(=O)O` [Bezafibrate] (55.2748 µM) here?
Answer: 0.517

Question: `COc1cc(-c2ccc(=O)[nH]n2)ccc1OC(F)F` [Zardaverine] (74.5651 µM) was tested. Which “fraction of cells in G1 phase” value did it give?
Answer: 0.566

Question: `O=C(CCCN1CCC(O)(c2cccc(C(F)(F)F)c2)CC1)c1ccc(F)cc1` [Trifluperidol 2HCl] (48.8487 µM) was tested. Which “fraction of cells in G1 phase” value did it give?
Answer: 0.563

Question: How did the “fraction of cells in G1 phase” value turn out when `N=C(N)NC(=O)Cc1c(Cl)cccc1Cl` [Guanfacine HCl] (70.7818 µM) was run?
Answer: 0.495

Question: With `CCC1(c2ccccc2)NC(=O)N(C)C1=O` (stereo not drawn) [Mephenytoin] (91.6348 µM) as the molecule, how does the “fraction of cells in G1 phase” value read?
Answer: 0.522

Question: Which “fraction of cells in G1 phase” value does the source give for `c1ccc([C@H]2CN3CCSC3=N2)cc1` [Levamisole HCl] (97.8973 µM) here?
Answer: 0.488

Question: For `C[C@]12CC[C@@H]3c4ccc(O)cc4CC[C@H]3[C@@H]1CCC2=O` [Estrone] (73.9714 µM), which “fraction of cells in G1 phase” value is on record?
Answer: 0.508

Question: With `CS(=O)(=O)Nc1ccc([N+](=O)[O-])cc1Oc1ccccc1` [Nimesulide] (64.8687 µM) as the molecule, how does the “fraction of cells in G1 phase” value read?
Answer: 0.58

Question: Which “fraction of cells in G1 phase” value does the source give for `CC(C)OC(=O)CCC/C=C\C[C@@H]1[C@@H](CC[C@@H](O)CCc2ccccc2)[C@H](O)C[C@@H]1O` [Latanoprost] (46.2315 µM) here?
Answer: 0.528

Question: Which “fraction of cells in G1 phase” value does the source give for `CNC(=C[N+](=O)[O-])NCCSCc1ccc(CN(C)C)o1` [Ranitidine HCl] (63.6114 µM) here?
Answer: 0.501

Question: For `NC(=O)OCC(COC(N)=O)c1ccccc1` [Felbamate] (83.9631 µM), which “fraction of cells in G1 phase” value is on record?
Answer: 0.505

Question: For `NCCCC[C@H](N[C@@H](CCc1ccccc1)C(=O)O)C(=O)N1CCC[C@H]1C(=O)O` [Lisinopril] (49.322 µM), which “fraction of cells in G1 phase” value is on record?
Answer: 0.502

Question: How did the “fraction of cells in G1 phase” value turn out when `Cn1nnc2c(C(N)=O)ncn2c1=O` [Temozolomide] (103.011 µM) was run?
Answer: 0.48

Question: With `NS(=O)(=O)c1cc2c(cc1Cl)NC(C(Cl)Cl)NS2(=O)=O` (stereo not drawn) [Trichloromethiazide] (52.5406 µM) as the molecule, how does the “fraction of cells in G1 phase” value read?
Answer: 0.494

Question: `C[C@]12CC[C@@H]3c4ccc(O)cc4CC[C@H]3[C@@H]1C[C@@H](O)[C@@H]2O` [Estriol] (69.3505 µM) was tested. Which “fraction of cells in G1 phase” value did it give?
Answer: 0.535

Question: Which “fraction of cells in G1 phase” value does the source give for `CC(C)NCC(O)c1ccc(O)c(O)c1` (racemic) [Isoproterenol HCl (rac)] (94.6687 µM) here?
Answer: 0.447

Question: How did the “fraction of cells in G1 phase” value turn out when `O=C(O)COC(=O)Cc1ccccc1Nc1c(Cl)cccc1Cl` [Aceclofenac] (56.4665 µM) was run?
Answer: 0.489

Question: `Clc1cccc(Cl)c1NC1=NCCN1` [Clonidine HCl] (75.0469 µM) was tested. Which “fraction of cells in G1 phase” value did it give?
Answer: 0.504

Question: With `CCCNCC(O)COc1ccccc1C(=O)CCc1ccccc1` (stereo not drawn) [Propafenone] (58.5652 µM) as the molecule, how does the “fraction of cells in G1 phase” value read?
Answer: 0.489

Question: With `Nc1nc(=O)n([C@@H]2CS[C@H](CO)O2)cc1F` [Emtricitabine] (80.8899 µM) as the molecule, how does the “fraction of cells in G1 phase” value read?
Answer: 0.481

Question: With `COc1ccc2c3c1O[C@H]1C[C@@H](O)C=C[C@@]31CCN(C)C2` [Galanthamine HBr] (69.5987 µM) as the molecule, how does the “fraction of cells in G1 phase” value read?
Answer: 0.538

Question: With `CC(C)Cn1cnc2c(N)nc3ccccc3c21` [Imiquimod] (83.2257 µM) as the molecule, how does the “fraction of cells in G1 phase” value read?
Answer: 0.484

Question: `C[C@H]1c2cccc(O)c2C(O)=C2C(=O)[C@]3(O)C(O)=C(C(N)=O)C(=O)[C@@H](N(C)C)[C@@H]3[C@@H](O)[C@@H]21` [Doxycycline HCl] (44.9999 µM) was tested. Which “fraction of cells in G1 phase” value did it give?
Answer: 0.53

Question: `CN1CCC(=C2c3ccccc3CC(=O)c3sccc32)CC1` [Ketotifen fumarate] (64.6343 µM) was tested. Which “fraction of cells in G1 phase” value did it give?
Answer: 0.496

Question: With `CC(C)[C@H](N)C(=O)OCCOCn1cnc2c(=O)nc(N)[nH]c21` [Valaciclovir] (61.6633 µM) as the molecule, how does the “fraction of cells in G1 phase” value read?
Answer: 0.465

Question: With `CCN(CC)C(=O)/C(C#N)=C/c1cc(O)c(O)c([N+](=O)[O-])c1` [Entacapone] (65.5109 µM) as the molecule, how does the “fraction of cells in G1 phase” value read?
Answer: 0.508

Question: Which “fraction of cells in G1 phase” value does the source give for `O=S(=O)(c1cccc2cnccc12)N1CCCNCC1` (54.8998 µM) here?
Answer: 0.529

Question: `CN(C(=O)CCCOc1ccc2[nH]c(=O)ccc2c1)C1CCCCC1` [Cilostamide] (58.4041 µM) was tested. Which “fraction of cells in G1 phase” value did it give?
Answer: 0.499
